Assay outcomes: PubChem BioAssay, National Center for Advancing Translational Sciences (NCATS)
Cycloheximide cs: affects cycloheximide protein synthesis inhibition readout, counter-screen; cell reporter, cycloheximide protein synthesis inhibition counterscreen; max response, %; 300,000 tested, 12% active; in the data active = max response mostly above about 13%, no sharp cut-off; inactive = mostly below about 14%; also: read at 38.3 µM for the half of the compounds with a filed dose; 0% is about no effect
Sm TGR block: blocks Schistosoma mansoni thioredoxin glutathione reductase | Q962Y6 | purified TGR, DTNB reduction, TNB absorbance 405 nm | Potency, µM (doses to about 114 µM), inactives show top-dose activity change, negative = inhibition, most hits filed as inhibitors | 360,000 tested, 3% active | AID 485364; also: potency is read from the fitted curve at half-maximal effect; % is scaled to controls: 0 for no effect and ±100 for the full control effect; nearly all actives have a fitted effect of over 60% in size
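Kinetic colorimetric format: TGR-catalysed, NADPH-driven DTNB reduction monitored via TNB absorbance. Enzyme dispensed at 20 nM; compound exposure 15 min at room temperature before reaction start.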
FBPA Giardia inh: inhibitors of Giardia lamblia fructose-1,6-bisphosphate aldolase; purified Giardia FBPA; Potency, µM (doses to about 59.6 µM), without a hit: top-dose activity, negative = inhibition, actives largely listed as inhibitors; 290,000 tested, 0.71% active; AID 2451; also: potency is read from the fitted curve at half-maximal effect; % is scaled to controls: 0 for no effect and ±100 for the full control effect; nearly all actives have a fitted effect of over 55% in size
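40 nM FBPA preincubated 10 min at RT with compound (up to 57.5 uM final), then substrate plus GAPDH/TPI/NAD/arsenate coupling and diaphorase/resazurin added. Fluorescence read after 20 min at RT, 525/598 nm.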
Shiga inhibitor: Shiga toxin inhibition; Vero cells, Shiga toxin protein synthesis inhibition reporter; inhibition, % at 38.7 µM; 290,000 tested, 9.2% active; AID 2315; in the data active = inhibition mostly above about 28%, no sharp cut-off; inactive = mostly below about 43%; also: 0% is about no effect
TbPYK inhibitor: inhibitors of Trypanosoma brucei pyruvate kinase; Q57TT1; TbPYK enzyme, Kinase-Glo Plus ATP luminescence, 45 min; Potency, µM (doses to about 76.8 µM), for inactives: top-dose activity, negative = inhibition, usual class: inhibitors; 410,000 tested, 0.12% active; AID 624173; also: potency is read from the fitted curve at half-maximal effect; % is scaled to controls: 0 for no effect and ±100 for the full control effect; nearly all actives have a fitted effect of over 50% in size
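Activity of T. brucei pyruvate kinase was followed by Kinase-Glo Plus luminescence after the enzyme reacted 45 min at room temperature with 130 uM ADP (final) and substrate. Test compounds were added before ADP at multiple concentrations.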
LmPK inhibitor: inhibitors of Leishmania mexicana pyruvate kinase | Potency, µM (series often up to 57.5 µM), for inactives: at the top dose activity change, negative = inhibition, actives largely listed as inhibitors | Q27686 | purified LmPK, Kinase-Glo ATP luminescence, 1 h | 290,000 tested, 0.37% active; also: potency is read from the fitted curve at half-maximal effect; % is scaled to controls: 0 for no effect and ±100 for the full control effect
Target sequence (Q27686 whole entry, looked up): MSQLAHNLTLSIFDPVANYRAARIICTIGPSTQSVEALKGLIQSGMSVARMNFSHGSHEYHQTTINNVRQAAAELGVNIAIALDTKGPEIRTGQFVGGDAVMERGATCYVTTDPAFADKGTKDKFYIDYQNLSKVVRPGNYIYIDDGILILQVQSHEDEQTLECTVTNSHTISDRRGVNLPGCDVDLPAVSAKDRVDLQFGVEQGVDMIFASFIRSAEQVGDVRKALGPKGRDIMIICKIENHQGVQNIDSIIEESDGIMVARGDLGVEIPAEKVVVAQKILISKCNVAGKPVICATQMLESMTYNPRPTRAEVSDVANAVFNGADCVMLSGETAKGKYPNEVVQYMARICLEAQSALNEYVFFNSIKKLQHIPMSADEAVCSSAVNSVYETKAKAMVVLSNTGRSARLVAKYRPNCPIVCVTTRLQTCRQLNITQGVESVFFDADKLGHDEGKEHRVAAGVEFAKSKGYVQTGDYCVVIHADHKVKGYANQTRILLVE
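Kinase-Glo luminescence read after 1 h RT reaction of 0.1 nM LmPK with 0.5 mM PEP and 0.1 mM ADP. Activity scaled between uninhibited and enzyme-free controls.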
* = called active by the depositor; ? = inconclusive; · = no result shown; ! = not confirmed by another sample; [ ] = remark or other dose. Only a selection was taken, and hits are over-represented in it overall. Unless noted, calls follow the shape of the dose curve; as a rule, active = well fitted curve in the direction sought with a large enough effect; inconclusive = small, poorly fitted or top-dose-only effect, or another doubt; inactive = no such curve, though single readings can be large; an effect the other way counts as inactive or inconclusive.

SMILES	Cycloheximide cs	Sm TGR block	FBPA Giardia inh	Shiga inhibitor	TbPYK inhibitor	LmPK inhibitor
O=C(COC(=O)c1c(F)cccc1F)c1ccc[nH]1	37.7*	-1.4%	0.2%	81.5*	-1.9%	-9.9%
CCn1c(SCC(=O)c2ccccc2)nc2sc3c(c2c1=O)CCN(C)C3	12.0*	17.8µM*	-1.1%	69.9*	0.1%	-1.4%
N#Cc1ccc(-c2ccc(OCC(=O)NN=Cc3ccncc3)cc2)cc1	·	·	·	·	-5.3%	·
COC(=O)c1ccc(CNC(=O)C(Cc2ccccc2)NC(=O)c2ccccc2)cc1 (stereo not drawn)	·	·	·	·	-3.6%	·
COc1ccc(O)c(/C=C(\C#N)C(=O)Nc2ccccn2)c1	26.3*	-0.8%	-18.1%	53.3*	0.6%	0.5%
Cc1ccc(O)c(CNc2cccc3cccnc23)c1	5.1	-0.5%	-22.1%	31.7	-7.4%	9.9%
Oc1ccc(Cl)cc1C1=NNC(c2cc(Br)cc3c2OCOC3)C1 (stereo not drawn)	13.7	25.1µM*	5.2%	-3.9	-5.7%	-6.4%
Clc1ccc(-c2nc3n(n2)Cc2ccccc2-3)cc1	66.3*	-0.2%	-2.7%	118.4*	0.6%	?
Cc1cc(C(=O)N2CCCC(Nc3ccccc3)C2)c2ccc(F)cc2n1 (stereo not drawn)	-3.2	3.0%	-1.1%	20.9	-0.1%	-9.2%
NC(=O)N/N=C/c1ccc([N+](=O)[O-])o1	·	?	-18.1%	·	2.9%	·
COC(=O)[C@H](CCSC)NC(=O)Cn1cnc2c(OCc3ccccc3)ncnc21	·	·	·	·	-3.8%	·
CCOc1cc(/C=N/NC(=O)C(N)=O)cc(Br)c1O	-3.0	50.1µM*	-0.5%	-9.8	-8.0%	-4.1%
COc1cccc(-n2cc3c(=O)n(C)c(=O)n(C)c3c2)c1	23.8*	44.7µM*	-17.0%	87.5	-14.2%	2.9%
COc1ccccc1Cc1nc(-c2ccc(Br)o2)no1	33.9*	-29.3%	-18.4%	77.8	-13.9%	0.7%
CP(=O)(Nc1cc(Cl)ccc1Cl)c1nc2c(s1)CCCC2 (stereo not drawn)	-2.7	8.91µM*	6.8%	-5.3	-11.5%	-4.1%
C[C@H](NC(=O)Cc1cc(F)cc(F)c1)C(=O)N[C@@H](C(=O)OC(C)(C)C)c1ccccc1	-6.4	·	0.0%	-35.4	·	·
COc1ccc(C2C(C(=O)c3ccco3)=C(O)C(=O)N2CCN2CCOCC2)cc1 (stereo not drawn)	-2.8	-29.1%	?	0.1	-7.9%	-0.6%
Cc1nc(/N=C(\N)Nc2ccccc2)nc2ccccc12	15.9*	10.1%	-6.1%	43.4	·	2.4%
COc1ccc(C)cc1NC(=O)NCCn1nnc2cc(S(=O)(=O)N(C)C)ccc21	·	-5.7%	·	·	-2.3%	·
COc1ccc(OC)c(CN2CCC(N3CCC(C(=O)NC4CC4)CC3)CC2)c1	-0.9	0.0%	·	10.5	0.1%	1.8%
COc1ccc(/C=N/Nc2nc(NCc3ccco3)nc(Nc3ccc(OC)cc3)n2)cc1	-2.8	-0.4%	-2.1%	2.7	10.8%	-3.0%
C/C(=N\Nc1nc(-c2ccc(C)cc2C)cs1)c1cc2ccccc2oc1=O	4.1	-13.9%	0.7%	5.0	-10.0%	-1.0%
Oc1ccc(-c2csc(NCc3ccco3)n2)cc1	43.6*	0.0%	-23.2%	157.8*	-12.3%	0.0%
C#CCNc1ccc([N+](=O)[O-])cc1	16.3*	?	-8.9%	22.2	-3.8%	-4.9%
COc1ccc2[nH]c3c(c2c1)CCNC3C (stereo not drawn)	-0.9	-24.9%	-12.1%	-5.1	3.1%	0.6%
SMILES	Cycloheximide cs	Sm TGR block	FBPA Giardia inh	Shiga inhibitor	TbPYK inhibitor	LmPK inhibitor
COc1ccccc1C1CC(c2cccs2)=Nc2ccccc2S1 (stereo not drawn)	69.7*	-0.2%	-3.9%	96.6*	-5.5%	-4.5%
N#C/C(=C\c1cn(CCOc2ccccc2)c2ccccc12)C(=O)NCC1CCCO1 (stereo not drawn)	29.4*	3.1%	1.0%	-25.2	-2.9%	3.6%
CCOC(=O)c1sc(SC)nc1N	16.3*	5.3%	2.9%	19.6	5.0%	-4.9%
CC(=O)c1c(C)[nH]c(C(=O)OCc2cccc(Cl)c2)c1C	35.5*	-7.6%	0.4%	81.9*	2.1%	6.9%
O=C(CCc1nnc(-c2ccc3c(c2)OCO3)o1)N1CCC(c2ccc(F)cc2)C1 (stereo not drawn)	31.5*	-20.8%	-2.9%	107.6*	-14.5%	-8.1%
CN(CC(=O)Nc1ccccc1Br)C(=O)CNC(=O)c1ccc(Oc2ccccc2)cc1	60.1*	-0.6%	·	55.2*	-0.7%	-5.0%
CCn1c(SCC(=O)NC2CCCC2)nnc1C(C)NC(=O)c1ccccc1Br (stereo not drawn)	-2.6	9.7%	·	-2.1	0.5%	-8.8%
Cc1ccc(C(C)(C)NC(=O)C2CCC(=O)N(Cc3ccccc3F)C2)cc1 (stereo not drawn)	16.1*	-17.5%	·	23.3	2.4%	-5.6%
CCOc1ccc(NC(=O)c2nn(C)cc2Br)cc1	15.3*	-0.4%	-1.3%	42.5	-14.7%	31.6µM*
Cc1ccc(C(=O)NC(=S)Nc2ccc(N3CCOCC3)cc2)cc1C	3.5	-26.5%	-10.8%	4.5	1.9%	3.3%
COc1cc2c(cc1OC)/C(=C/C(=O)c1ccccc1)NCC2	-1.8	11.9%	3.6%	-9.9	0.0%	1.7%
Cc1ccc(CN2CCC(CNc3ncnc4onc(-c5ccc(Cl)cc5)c34)CC2)cc1	·	3.9%	·	·	0.9%	·
Cc1cccc(CNC(=O)c2ccc3nc(Cc4ccccc4F)oc3c2)n1	58.0*	24.4%	·	110.6*	0.0%	-8.6%
COc1cc(OC)cc(C(=O)Nc2ncc3c(n2)CC(C)CC3=O)c1 (stereo not drawn)	4.1	7.9%	-6.9%	18.0	0.9%	-2.3%
CCOc1cccc(C2C(C(=O)c3ccco3)=C(O)C(=O)N2c2nnc(C)s2)c1 (stereo not drawn)	·	?	·	·	0.3%	·
COc1ccc2[nH]cc(CCNc3nc(-c4ccccc4CN(C)C)nc4ccccc34)c2c1	·	·	-6.9%	·	·	·
O=C(O)CCC(=O)NNC(=O)c1cccs1	18.2*	-27.8%	-1.2%	16.7	2.5%	3.7%
Cc1ccnc(N/N=C/c2ccccc2)n1	28.3*	-2.3%	-21.9%	57.5*	-5.7%	?
O=[N+]([O-])c1cccc(C2CC(c3ccccc3)=NN2c2ccccc2)c1 (stereo not drawn)	20.2*	-3.8%	3.1%	54.7	-0.7%	-0.5%
O=C(CCNC(=O)c1ccco1)Nc1ccc(Cl)cc1	8.8	6.0%	-0.2%	-15.8	-1.4%	6.0%
CCN1C(=O)[C@H]2[C@@H](c3ccc(C(F)(F)F)cc3)N[C@]3(CCCN(Cc4ccc(F)cc4)C3=O)[C@H]2C1=O	·	·	·	·	-2.6%	·
Cc1cc(C(=O)N/N=C\c2cc(C(C)(C)C)ccc2O)n[nH]1	47.4*	1.6%	·	40.8*	-5.0%	2.0%
c1ccc(-c2csc(NC3CCCCC3)n2)cc1	55.8*	-19.8%	0.0%	148.3*	-4.3%	0.2%
CCN1C(=O)CSC1=Nc1ccccc1Cl	-2.8	0.0%	6.9%	-1.8	-8.8%	-0.4%
O=C(Nc1ccccc1Cl)c1ccc(-c2ccccn2)s1	49.1*	13.3%	0.4%	64.1*	-0.3%	5.3%
